Compounds with a hit are over-represented: about 2.4% of the library has one in this group of screens.
Pol kappa inh-1 = blocks human DNA polymerase kappa activity; purified Pol kappa, fluorescent DNA synthesis assay, 10 min; Potency, µM (highest dose often 107 µM), without a hit: top-dose activity, negative = inhibition, usual class: inhibitors; actives 0.53% (n = 400,000); AID 588579; also: % is scaled to controls: 0 for no effect and ±100 for the full control effect
Target sequence (Q9UBT6 whole entry, looked up): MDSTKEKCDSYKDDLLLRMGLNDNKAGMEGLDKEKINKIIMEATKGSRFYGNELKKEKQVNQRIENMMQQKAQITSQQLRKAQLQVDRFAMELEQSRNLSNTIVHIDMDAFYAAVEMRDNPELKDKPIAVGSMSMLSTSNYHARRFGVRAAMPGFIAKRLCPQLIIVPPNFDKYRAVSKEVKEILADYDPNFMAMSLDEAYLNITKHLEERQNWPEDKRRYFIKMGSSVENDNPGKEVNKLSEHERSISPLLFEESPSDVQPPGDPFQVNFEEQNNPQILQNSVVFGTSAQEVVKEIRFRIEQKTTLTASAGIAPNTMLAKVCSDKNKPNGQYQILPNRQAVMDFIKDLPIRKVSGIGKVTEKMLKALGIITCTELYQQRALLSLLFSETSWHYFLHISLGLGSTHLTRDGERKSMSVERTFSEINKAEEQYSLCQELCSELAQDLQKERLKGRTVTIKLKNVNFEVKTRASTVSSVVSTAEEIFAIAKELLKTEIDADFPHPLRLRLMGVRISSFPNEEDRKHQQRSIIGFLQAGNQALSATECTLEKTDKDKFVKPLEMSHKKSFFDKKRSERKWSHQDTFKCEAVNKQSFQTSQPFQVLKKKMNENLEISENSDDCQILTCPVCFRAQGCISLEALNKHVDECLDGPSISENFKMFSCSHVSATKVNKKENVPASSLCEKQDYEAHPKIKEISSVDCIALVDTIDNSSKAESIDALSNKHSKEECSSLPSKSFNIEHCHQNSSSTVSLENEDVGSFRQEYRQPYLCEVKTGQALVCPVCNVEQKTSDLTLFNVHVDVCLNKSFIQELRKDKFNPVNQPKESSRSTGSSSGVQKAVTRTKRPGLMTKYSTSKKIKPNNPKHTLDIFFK
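Readout: fluorescence, taken kinetically at 0 and 10 min. Conditions: 10 nM Pol kappa, 15 min RT compound preincubation, 50 nM substrate final. Controls: enzyme-free buffer wells.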
POLB inh = DNA polymerase beta (human) inhibition; P06746; Pol beta primer extension/strand displacement, fluorescence kinetic; Potency, µM (doses to about 114 µM), for inactives: at the highest dose activity change, negative = inhibition, most hits filed as inhibitors; actives 1.3% (n = 340,000); also: % is scaled to controls: 0 for no effect and ±100 for the full control effect
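Curves were derived by four-parameter Hill fits of normalized qHTS data. The kinetic fluorescent primer-extension read was taken at 0 and 10 min after 50 nM substrate, following a 15 min room-temperature preincubation of 10 nM enzyme with compounds.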
Pol eta inh-1 = blocks human DNA polymerase eta activity; actives 1.2% (n = 390,000); Potency, µM (highest dose often 114 µM), for inactives: at the highest dose activity change, negative = inhibition, actives largely listed as inhibitors; recombinant Pol eta, fluorescent DNA replication assay; Q9Y253; also: % is scaled to controls: 0 for no effect and ±100 for the full control effect
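Fluorescent replication assay: 50 nM final substrate added after a 15 min room-temperature compound preincubation with 10 nM enzyme. Signal taken at 0 min and again at 10 min.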
POLI inh = inhibitors of human DNA polymerase iota; Q9UNA4; Pol iota fluorescent replication assay, 10 min; Potency, µM (doses to about 115 µM), without a hit: at the top dose activity, negative = inhibition, actives largely listed as inhibitors; actives 1% (n = 390,000)
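Pol iota at 10 nM preincubated 15 min with compounds at room temperature; reaction started with fluorescent substrate, 50 nM final. Fluorescence read kinetically at 0 and 10 min; buffer-only wells as negative control.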
FEN1 inh-1 = blocks human flap endonuclease 1 | Recombinant FEN1 flap cleavage, fluorescence, 15 min | Potency, µM (top dose mostly 114 µM), for the others: top-dose activity change, negative = inhibition, hits mostly inhibitors | actives 0.35% (n = 390,000) | AID 588795; also: % is scaled to controls: 0 for no effect and ±100 for the full control effect; nearly all actives have a fitted effect of over 65% in size
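Recombinant FEN1 (10 nM) was preincubated with pin-transferred compounds for 15 min at room temperature, then flap DNA substrate (50 nM final) was added. Plates were read at 0 and 15 min, and normalized concentration–response data were fitted to a four-parameter Hill equation.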
WRN helicase inh = WRN helicase (human) inhibition; Q14191; WRN helicase unwinding, fluorescent forked duplex, kinetic; Potency, µM (titrated, usually from 114 µM), for inactives: at the highest dose activity change, negative = inhibition, usual class: inhibitors; actives 0.46% (n = 360,000); AID 651768; also: % is scaled to controls: 0 for no effect and ±100 for the full control effect; nearly all actives have a fitted effect of over 55% in size
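WRN at 20 nM final preincubated with compound 15 min at room temperature; reaction started with 100 nM fluorophore/quencher forked duplex oligonucleotide and 2 mM ATP final. Unwinding followed kinetically by red fluorescence (ex 525, em 598 nm).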
PGK validate = TbPGK inhibition, hit validation; shares compounds with Pol kappa inh-1; TbPGK coupled GAPDH assay, Kinase-Glo luminescence; Potency, µM (highest dose often 57.5 µM), inactives show at the top dose activity change, negative = inhibition, most hits filed as inhibitors; actives 79% (n = 500); also: % is scaled to controls: 0 for no effect and ±100 for the full control effect; nearly all actives have a fitted effect of over 65% in size
POLI cherry-pick = Human Pol iota inhibitor confirmatory assay; Potency, µM, hits mostly inhibitors; shares compounds with Pol kappa inh-1; Pol iota primer extension, TAMRA/BHQ fluorescence; actives 77% (n = 1,500)
Pol kappa inh-2 = Pol kappa (human) inhibition, cherry-pick confirmation; actives 76% (n = 920); purified Pol-kappa, fluorescent strand-displacement substrate; Potency, µM, most hits filed as inhibitors; shares compounds with Pol eta inh-1
Pol eta inh-2 = confirmation of human DNA polymerase eta inhibitors; shares compounds with Pol eta inh-1; Pol eta primer extension, TAMRA/BHQ fluorescence, 10 min; Potency, µM, actives largely listed as inhibitors; actives 64% (n = 2,600)
FEN1 inh-2 = FEN1 inhibition, cherry-pick retest. shares compounds with FEN1 inh-1. FEN1 flap cleavage, TAMRA/BHQ2 fluorogenic DNA substrate. Potency, µM, most hits filed as inhibitors. actives 79% (n = 880); also: nearly all actives have a fitted effect of over 60% in size
An asterisk follows results filed as active; i = inactive; ? = inconclusive; · = not tested or not shown; [ ] = another dose, or the depositor's remark. Calls follow the shape of the dose curve; as a rule, active = well fitted curve in the direction sought with a large enough effect; inconclusive = small, poorly fitted or top-dose-only effect, or another doubt; inactive = no such curve, though single readings can be large; an effect the other way counts as inactive or inconclusive. Potency is read from the fitted curve at half-maximal effect.

SMILES	Pol kappa inh-1	POLB inh	Pol eta inh-1	POLI inh	FEN1 inh-1	WRN helicase inh	POLI cherry-pick	Pol kappa inh-2	Pol eta inh-2	FEN1 inh-2	others
Cc1ccc2onc(CC(=O)Nc3cc(F)ccc3F)c2c1	?	24.6%	·	?	-0.8%	·	·	·	·	·
CSc1ccc(/C=C2\C=Cc3cc([N+](=O)[O-])ccc32)cc1	-6.9%	·	·	-6.0%	-0.7%	·	·	·	·	·
Cc1cc(C)c2c(N)c3cccc(C)c3nc2n1	?	12.6µM*	-18.7%	?	25.1µM*	0.2%	33.6*	·	·	15.1*
Cc1c(C)c2ccc(OC(C)C(=O)N[C@@H](Cc3c[nH]c4ccccc34)C(=O)O)c(C)c2oc1=O (some centres undefined)	-0.3%	30.3%	-3.3%	-4.8%	9.7%	-3.6%	·	·	·	·
Cc1cc(C)c(NC(=O)Cn2nnc3sc4c(c3c2=O)CCC(C(C)(C)C)C4)c(C)c1 (centres undefined)	-0.1%	33.1%	·	10.1%	-7.1%	·	·	·	·	·
COc1ccc(-n2c(SCC(=O)Nc3nccs3)nnc2-c2ccc(Cl)cc2)cc1	0.2%	·	?	13.2%	17.2%	-7.1%	?	·	·	·
Cc1ccccc1C(=O)Nc1cccc(C(=O)Nc2ccccc2C(=O)O)c1	-1.7%	1.6%	-7.5%	-23.6%	-1.5%	-11.7%	·	·	·	·
O=C(O)C1Nc2c(O)cc(Cl)c([N+](=O)[O-])c2C2C=CCC12 (centres undefined)	1.78µM*	0.251µM*	1.26µM*	?	?	5.01µM*	15*	·	4.78*	23.9*	PGK validate=1.46µM*
O=c1[nH]c(=S)[nH]c2c1C(c1ccc(Br)cc1)c1c([nH]c(=S)[nH]c1=O)O2	3.98µM*	12.6µM*	2.24µM*	1µM*	17.8µM*	14.1µM*	2.67*	·	1.69*	2.13*
COCCCNc1c2c3c(cccc3[nH]c1=O)C(=O)c1ccccc1-2	?	25.1µM*	?	?	79.4µM*	28.2µM*	?	?	?	60.1*
CCOc1cc(/C=N/NC(=O)c2ccc(-c3csc(Nc4ccc(C)cc4)n3)cc2)ccc1OCC(=O)O	31.6µM*	5.01µM*	17.8µM*	8.91µM*	50.1µM*	50.1µM*	29.9*	18.9*	75.7*	53.6*	PGK validate=11.6µM*
CCOC(=O)C1=C(C)N=c2s/c(=C/c3ccc(OCC(=O)O)cc3)c(=O)n2C1c1ccc(F)cc1 (centres undefined)	-17.0%	56.2µM*	?	17.8µM*	?	-5.8%[11.6 µM]	75.2*	?	·	84.9*
C=CCc1cccc2cc(C(=O)Nc3ccc(S(=O)(=O)Nc4nnc(CC)s4)cc3)c(=O)oc12	-14.3%	-1.4%	10µM*	8.91µM*	39.8µM*	-31.9%	?	37.7*	30.1*	84.9*
CCC(=O)N1c2ccccc2CC1C(=O)NCCCN1CCN(c2ccc(OC)cc2)CC1 (centres undefined)	-1.1%[60.1 µM]	-15.6%	-10.2%	30.9%	-2.1%	·	·	·	·	·	PGK validate=-0.9%
CC(Sc1nc(=O)cc(N)n1CCc1ccccc1)C(=O)Nc1ccccc1C#N (centres undefined)	6.6%	19.6%	2.4%	8.2%	-0.6%	·	·	·	·	·
Cc1cccc(CNC(=O)c2ccc3nc(Cc4ccccc4)oc3c2)c1	-7.6%[60.1 µM]	-1.8%	-25.2%	20.6%	0.0%	·	·	·	·	·
CCN(CC)CCOc1ccc2c(c1)C(=NO)c1cc(OCCN(CC)CC)ccc1-2	?	39.8µM*	?	20µM*	12.6µM*	35.5µM*	75.2*	·	·	8.49*
CCCCCCCCNc1ccc(/C=C/c2ccnc3ccccc23)cc1	?	·	·	?	-32.9%	·	·	·	·	·
O=C1CSC(=S)N1Cc1cccnc1	-19.2%	-23.7%	?	?	-15.5%	-8.5%[57.1 µM]	·	·	?	·
O=C(CSc1nc2ccsc2c(=O)n1Cc1ccccc1)NCc1ccco1	-1.9%	5.7%	-11.0%	42.4%	-17.0%	-2.9%	·	·	·	·
CCN(CCCNc1cc2c(c(N)c1S(=O)(=O)O)C(=O)c1ccccc1C2=O)c1ccccc1	·	·	25.1µM*	·	·	5.4%[11.6 µM]	67*	?	75.7*	?
CCn1cc(C(=O)O)c(=O)c2cc(F)c(N3CCN(S(=O)(=O)c4ccc(NC(=O)OC)cc4)CC3)cc21	2.1%	?	?	16.7%	?	?	33.6*	·	·	·
CN(C)CCNc1ccc2ncn3c4ccc(O)cc4c(=O)c1c23	22.4µM*	·	?	79.4µM*	8.91µM*	?	11.9*	9.47*	·	4.78*
COc1ccc2sc(/C=C/c3ccccc3O)[n+](C)c2c1	-26.6%	17.8µM*	50.1µM*	17.8µM*	39.8µM*	?	67*	67*	33.8*	84.9*
O=C(O)c1c(-c2ccccc2)oc2ccc(O)cc12	1.2%	0.5%	?	3.7%	17.3%	2.3%	·	·	·	·
SMILES	Pol kappa inh-1	POLB inh	Pol eta inh-1	POLI inh	FEN1 inh-1	WRN helicase inh	POLI cherry-pick	Pol kappa inh-2	Pol eta inh-2	FEN1 inh-2	others
O=C1NC(=O)/C(=C\c2ccc(O)cc2O)S1	11.2µM*	1.58µM*	2.82µM*	?	15.8µM*	35.5µM*	29.9*	·	26.9*	67.5*
Cc1ccc(-c2nc3cnccn3c2Nc2ccc(C(C)C)cc2)o1	-36.8%	·	·	?	-29.1%	·	·	·	·	·
COc1ccc(NC(=O)CN2C(=O)N/C(=C\c3cccn3-c3ccc(C(=O)NC#N)cc3)C2=O)cc1	·	·	·	·	·	·	42.3*	18.9*	60.1*	42.6*
CCCCn1c(NC(C)=O)c(C#N)c2nc3ccccc3nc21	-11.4%	18.5%	14.9%	?	-10.2%	-16.8%	·	·	·	·
CCN1/C(=C/C=C/c2oc3ccc(-c4ccccc4)cc3[n+]2CC)Oc2ccc(-c3ccccc3)cc21	?	79.4µM*	?	?	31.6µM*	4.74µM*	29.9*	37.7*	21.3*	26.9*
COc1cccc(/C=C/c2ccc3ccccc3[n+]2C)c1OC	-32.9%	·	·	2.3%	?	·	·	·	·	·
COc1cc2cc(-c3ccc(O)cc3O)nc(C)c2cc1OC	-17.0%	?	?	?	?	-20.4%[11.6 µM]	·	·	·	?
